High-throughput results (PubChem)
Sampled rows, rich in hits. Any-hit rate of the full collection: about 27%.
CYP2C9 inh – inhibitors of human CYP2C9; P11712; CYP2C9 Supersomes, luciferin-H conversion, luminescence; inhibition, % at 5 µM; hit rate 20% among 96,000;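 active means blocking of liver enzyme CYP2C9 beyond about 50% at 5 µM, limit read from the data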
Target sequence (P11712 whole entry, looked up): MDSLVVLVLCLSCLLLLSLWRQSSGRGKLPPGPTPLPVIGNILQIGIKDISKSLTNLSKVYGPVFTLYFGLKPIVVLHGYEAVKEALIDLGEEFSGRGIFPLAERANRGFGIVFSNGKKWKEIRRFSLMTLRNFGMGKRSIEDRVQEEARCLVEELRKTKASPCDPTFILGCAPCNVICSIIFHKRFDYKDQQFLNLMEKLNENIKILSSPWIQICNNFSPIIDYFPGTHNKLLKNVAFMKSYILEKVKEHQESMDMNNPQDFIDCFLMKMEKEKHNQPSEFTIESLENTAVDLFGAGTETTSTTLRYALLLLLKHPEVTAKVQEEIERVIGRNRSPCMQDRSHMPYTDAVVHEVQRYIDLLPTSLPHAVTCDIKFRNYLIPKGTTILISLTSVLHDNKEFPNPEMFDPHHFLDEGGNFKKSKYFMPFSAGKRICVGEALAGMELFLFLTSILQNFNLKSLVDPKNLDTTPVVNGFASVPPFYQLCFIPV
CYP2C9 act – activators of human CYP2C9; P11712; recombinant CYP2C9, luciferin-H conversion, luminescence; stronger effect = higher value; factor 1 = untreated enzyme, 0 = blocked; activation factor at 5 µM; hit rate 1.4% among 96,000; AID 1024;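 active means activation factor of 2 or more for CYP2C9 at a 5 µM dose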;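 further: 0 = sulfaphenazole-blocked wells and 1 = vehicle-only wells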
Cav3 T inh – inhibitors of human Cav3.2 T-type calcium channel; O95180; Cav3.2-expressing cells, Fluo-4 calcium fluorescence FDSS; stronger effect = lower value; B-score at 10 µM; hit rate 4% among 100,000;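 active means single-dose well whose peak fluorescence ratio is a statistical outlier from its plate by either plate-standardised score or position-corrected B-score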
CYP2C19 inh – blocks human cytochrome P450 2C19; CYP2C19 Supersomes, luciferin-H EGE luminescence, 30 min; inhibition, % at 5 µM; hit rate 21% among 96,000;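 active means CYP2C19 inhibition above a set limit at 5 µM in the primary screen, cut at about 50% in these data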;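 further: plate controls were negative control wells for no effect and 2.5 mM tranylcypromine positive control for full effect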
CYP2C19 activ – cytochrome P450 2C19 (human) activation | P33261 | recombinant CYP2C19, luciferin-H EGE luminescence; stronger effect = higher value; 0 = fully inhibited enzyme, 1 = untreated enzyme | activation factor at 5 µM | 96,000 tested, under 10 active | AID 1025;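 active means activation factor of at least 2 at 5 µM in the primary screen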;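 further: 0 = wells with 2.5 mM tranylcypromine and 1 = vehicle-only wells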
An asterisk follows results filed as active; . = no result shown.

SMILES	CYP2C9 inh	CYP2C9 act	Cav3 T inh	CYP2C19 inh	CYP2C19 activ
CCOc1ccc(N2CC(C(=O)Nc3ccccc3OC)CC2=O)cc1 (configuration not stated)	.	.	-5.09*	.	.
CCCCCCn1c(N(CC)CC)nc2c1c(=O)[nH]c(=O)n2C	9.0	0.9	1.56	18.8	0.8
Cc1ccccc1-n1nnnc1SCc1csc(-c2ccccc2)n1	93.1*	0.1	-4.46*	96.6*	0
CC1CC(C)CN(C(=O)Cn2c(SCC(=O)N3CCc4ccccc4C3)nc3ccccc32)C1 (configuration not stated)	.	.	-8.41*	.	.
COc1ccc(Br)cc1CNc1ccc(O)cc1	30.0	0.7	0.0138	73.0*	0.3
Clc1cc(Sc2ccc(Br)cc2)nnc1-c1ccccc1	67.6*	0.3	-5.29*	53.8*	0.5
COc1ccc(S(=O)(=O)N2CCN(Cc3c[nH]c4ccccc34)CC2)cc1	-1.2	1	0.91	52.4*	0.5
COc1ccc(-n2c(=S)[nH]c3ccccc32)cc1	-63.5	1.6	-0.0874	53.8*	0.5
COc1cc(C2C3C(=O)N(c4ccc(F)cc4)C(=O)C3ON2c2ccccc2)ccc1O (configuration not stated)	53.3*	0.5	0.471	41.8	0.6
COc1ccc(-c2onc3ccc(Cl)cc23)cc1	22.4	0.8	0.136	14.8	0.9
Cc1ccccc1-c1nc(CN2CCC(C(=O)NCCCN3CC(C)CC(C)C3)CC2)c(C)o1 (configuration not stated)	-8.8	1.1	0.0408	-12.3	1.1
COC(=O)Nc1ccc(S(=O)(=O)N2CCCc3ccccc32)cc1	46.4	0.5	-6.13*	-5.6	1.1
O=C(Cn1c(=O)sc2ccccc21)Nc1ccc(S(=O)(=O)N2CCCCC2)cc1	.	.	-4.49	.	.
O=C(Nc1ncnc2sc3c(c12)CCC3)c1ccco1	-139.0	2.4*	1.13	43.5	0.6
Cc1cc(Nc2ccccc2)n(C(=O)c2ccc(Cl)cc2)n1	.	.	-0.28	.	.
Cc1ccc(S(=O)(=O)Nc2ccnc3ccccc23)cc1	-80.5	1.8	-0.243	20.5	0.8
COc1ccc(CC(=O)Nc2c3c(nn2-c2cccc(C)c2C)CS(=O)C3)cc1OC (configuration not stated)	6.0	0.9	1.73	78.9*	0.2
Cn1c(=O)[nH]c2sc3c(c2c1=O)CC(C)(C)OC3	-5.0	1.1	0.845	-8.2	1.1
Cc1cc(Nc2ccccc2)n(-c2cccc(Cl)c2)n1	77.7*	0.2	-2.69	79.6*	0.2
O=C(c1cccc2cccc(O)c12)N1CCCCC1	-10.6	1.1	0.494	42.5	0.6
O=c1c2ccsc2ncn1Cc1cccc(C(F)(F)F)c1	53.4*	0.5	-0.774	35.1	0.6
Cc1cccc(NC(=O)c2ccccc2OCC(=O)c2ccccc2)c1	72.6*	0.3	0.425	57.7*	0.4
Brc1[nH]nc2ccccc12	-11.5	1.1	0.787	10.4	0.9
NNC(=O)Cn1c(SCc2ccccc2)nc2ccccc21	36.8	0.6	-0.0067	95.8*	0
O=c1cc(-c2ccccc2)nc(N2CCN(Cc3ccc4c(c3)OCO4)CC2)[nH]1	48.4	0.5	-0.0451	37.7	0.6
SMILES	CYP2C9 inh	CYP2C9 act	Cav3 T inh	CYP2C19 inh	CYP2C19 activ
N#CC1=C(N)N(c2ccccc2Sc2ccccc2)C(=O)C1	9.9	0.9	0.566	15.6	0.8
C=C(C)COc1ccc(-c2nc(N)ncc2Oc2ccccc2OC)c(O)c1	29.6	0.7	0.295	24.2	0.8
CC(C)C(=O)Nc1cccc(C(=O)Nc2nnc(C(C)(C)C)s2)c1	18.9	0.8	0.00521	-5.2	1.1
COc1ccc2c(Cl)c(C(=O)NCCCn3ccnc3)sc2c1	90.8*	0.1	-1.27	97.5*	0
O=C(N1CCOCC1)C1(c2ccccc2)CCCCC1	5.4	0.9	0.696	68.9*	0.3
COC(C[C@@H]1O[C@@H]1C(=O)COCc1ccccc1)OC	.	.	0.443	.	.
O=C(NC1CCCCC1)/C(=N\O)c1ccccn1	-1.6	1	0.0032	4.5	1
